# Compound activity: PubChem, Broad Institute
# aSyn 5UTR act = Activators via SNCA 5'UTR binding, MLPCN. alpha-synuclein 5'UTR reporter, activators screen. activity score, % (tested at 7.5 µM), hits read low. 300,000 tested, 7.1% active; in the data active = activity score below about -60%
# Numbers without * were called inactive. This excerpt belongs to a sample that is enriched for hits.
SMILES,aSyn 5UTR act
O=C(CNC(=O)c1cccc(F)c1)N/N=C/c1ccc([N+](=O)[O-])s1,-105*
Cc1ccc(OCc2cc(C(=O)N3CCCC3)no2)cn1,-70*
CC(=O)Nc1nc(-c2ccccc2)ns1,-108*
O=[N+]([O-])c1ccc(F)cc1OCc1nc(-c2cccs2)no1,-177*
CC1CCN(C(=O)COC(=O)c2ccccc2NC(=O)c2ccco2)CC1,-73*
Cc1cc2nc(-c3cccnc3SCC(=O)NC(C)C)[nH]c2cc1C,-122*
Cc1ccc(NC(=O)OCc2cc(-c3ccccc3)on2)cc1,-93*
Cc1cc(C(=O)N2CCN(c3cccc(Cl)c3)CC2)c(C)o1,-137*
COc1cccc(NC(=O)C(=S)NC2CCCCC2)c1,-85*
CCOc1ccc(-c2ccc(SCc3ccccn3)nn2)cc1,-132*
CCSc1nnc(NC(=O)COc2ccccc2[N+](=O)[O-])s1,-114*
COc1cc(NC(=O)c2cccs2)ccc1NC(=O)c1ccco1,-149*
O=C(Nc1ccc2oc(-c3ccccc3)nc2c1)c1ccc2c(c1)OCCO2,-66*
COc1cccc(C2=N/C(=C\N(C)C)C(=O)O2)c1,-133*
O=C(NCc1ccccn1)c1cc(-c2ccccc2)on1,-79*
Cc1ccccc1-c1noc(-c2ccc(Cl)cc2)n1,-192*
Cc1cc(C(=O)N/N=C/c2cccc(Cl)c2Cl)no1,-108*
Cc1ccc(Cn2ccnc2C(=O)Nc2ccccc2)cc1,-156*
Oc1cccc2ccc(/C=C/c3cccs3)nc12,-172*
CSc1ccc(/C=C/C(=O)NC(=O)c2ccccc2O)cc1,-119*
O=C(Nc1cccnc1Cl)c1noc2c1CCc1ccccc1-2,-124*
COc1ccccc1C(=O)Nc1nnc(-c2ccc(F)cc2)s1,-132*
O=C(Nc1ccc(NC(=O)C2CC2)nc1)c1cccc(F)c1,-161*
COc1ccc(C(=O)Nc2ccc(S(=O)(=O)N(C)c3ccccc3)cc2)cc1,-74*
Cc1cc(OCC(=O)N(C)Cc2ccccc2)ccc1Br,-68*
SMILES,aSyn 5UTR act
Cc1cc(C)c2c(NC(=O)CCl)nn(C)c2n1,-65*
Cc1nc(-c2ccccc2)sc1C1(C)CC(c2ccccc2F)=NO1 (centres undefined),-76*
Nc1nc2ccccc2n1C(=O)CCc1ccccc1,-63*
Cn1c(C(=O)Nc2ccc3c(c2)OCCO3)cc2sccc21,-87*
Cn1nc(-c2ccc(Cl)cc2)c2cc(C(=O)N3CCN(c4ccccc4)CC3)sc21,-65*
CCN1C(=S)SC(=O)C1=C1C=C(C)OC(C)=C1,-97*
Cc1ccc(NC(=O)c2ccc3nsnc3c2)c(C)c1,-102*
COc1cc(/C=N/NC(=O)CN2CCCCC2)ccc1OCc1ccccc1,-137*
Cc1c(Cl)cccc1NC(=O)c1cc(-c2ccco2)on1,-108*
Cc1cccc(Nc2ccc([N+](=O)[O-])cn2)c1,-87*
COc1cccc(OCc2cc(C(=O)N3CCN(c4ccccc4OC)CC3)no2)c1,-139*
COc1ccc(NC(=O)COc2ccc(C)cc2)c([N+](=O)[O-])c1,-143*
Clc1ccc(OCc2nc(-c3ccncc3)no2)c(Br)c1,-119*
c1ccc(OCCCc2nc(-c3ccccn3)no2)cc1,-85*
O=C(NC(=S)Nc1ccc2c(c1)OCCO2)c1ccc(F)cc1Cl,-136*
Cc1cc(OCc2ccc(C(=O)n3cccn3)o2)ccc1Cl,-62*
COCCCN(C(C)=O)c1nc(-c2ccccc2)cs1,-146*
CCCCC(=O)NC(c1ccccc1OC)c1ccc2cccnc2c1O (centres undefined),101
Oc1ccc2ccccc2c1C=Nc1ccccc1-c1nc2ccccc2[nH]1,-79*
O=C(Cc1ccc(O)cc1)NC1CCCCCC1,-119*
O=C(NC(=S)Nc1ccccc1Br)c1ccc2c(c1)OCO2,-137*
O=C(NC1CCCCCC1)C(=O)NC1CCCC1,-67*
CC(C)c1ccc(-n2c(-c3ccccc3)c[n+]3c2CCc2ccccc2-3)cc1,78
Cc1nnc(NC(=O)Nc2cccc(Cl)c2)s1,-122*
O=C(Nc1ccc2c(c1)OCCO2)c1ccc(Br)cc1,-78*
SMILES,aSyn 5UTR act
CCCCOc1ccc2c(c1)C(=O)c1cc(O)ccc1-2,-209*
COc1ccc(-c2cn3cc(C(F)(F)F)cc(Cl)c3n2)cc1,-197*
COc1ccc2[nH]c(N=Nc3ccccc3C)c(O)c2c1,-207*
NC(=S)N/N=C/c1ccc2c(c1)OCCO2,-76*
Nc1nc(NC(=O)c2ccco2)nn1-c1ccccc1,-66*
CC1(C)Cc2c(sc(NC(=O)c3ccc(Br)o3)c2C#N)CO1,-91*
Cc1ccc(NC(=S)Nc2cccc3ccccc23)cc1,-65*
CCOc1ccc(NC(=O)Cn2ncc3ccccc32)cc1,-129*
C/C(=N\NC(=S)NCc1ccccc1)c1ccccc1F,-70*
c1ccc(Nc2nc3ccccc3[nH]2)nc1,-169*
CC(=O)c1cccc(OCc2cc(C(=O)N(C)CCC3CCOCC3)no2)c1,-86*
COc1ccc2c(c1)C(=NO)c1cc(OC)ccc1-2,-83*
COC(=O)Nc1nc2ccc(C(=O)c3ccc(F)cc3)cc2[nH]1,99
O=C(N/N=C/c1ccc(Br)s1)c1ccccn1,-96*
Cc1cccc(NC(=O)c2cc(-c3cc(C)cc(C)c3O)n[nH]2)c1,-67*
CN1CCc2c(sc(NC(=O)C3COc4ccccc4O3)c2C(N)=O)C1 (centres undefined),-117*
